# Test results reported in article PMC5540273 (PLoS ONE, 2017).
# Legend:
# Details in all cases: concentration: 1 μM, replicates: in singlicate; n = 1
# BMX = system: BMX
# BRAF = system: BRAF
# BRK = system: T1, BRK
# T1 construct: gene PTK6
# BRSK1 = system: BRSK1
# BRSK2 = system: BRSK2
# BTK = system: BTK
# BUB1 = system: BUB1
# CAMK1B = system: CAMK1B
# CAMK1D = system: CAMK1D
# CAMK1G = system: CAMK1G
# 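Note: KINOMEscan kinase panel screen.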
Structure (SMILES),%Inh (BMX) [%],%Inh (BRAF) [%],%Inh (BRK) [%],%Inh (BRSK1) [%],%Inh (BRSK2) [%],%Inh (BTK) [%],%Inh (BUB1) [%],%Inh (CAMK1B) [%],%Inh (CAMK1D) [%],%Inh (CAMK1G) [%]
CCn1c(-c2nonc2N)nc2c(C#CC(C)(C)O)nc(OC[C@H](N)c3ccccc3)cc21 [GSK943949],2,42,0,0,50,0,13,0,10,0
FC(F)(F)c1ccc(/C=C/c2cncnc2Nc2ccc3[nH]c(Cc4ccccc4)nc3c2)cc1 [GW709199],0,0,11,3,8,19,0,0,5,0
O=C(Nc1cccc(-c2nn3ccccc3c2-c2ccnc(Nc3cccc(C(F)(F)F)c3)n2)c1)c1c(F)cccc1F [GSK292658],52,43,41,0,0,50,45,33,0,0
O=C(NC1CCN(c2ccnc(Nc3ccc(F)cc3)n2)C1)c1cc2ccccc2s1 (centres unmarked) [GSK1379716],22,0,25,18,9,0,64,9,17,0
COc1ccc(Nc2nccc(NCCNC(=O)c3cc4ccccc4s3)n2)cc1 [GSK1379896],17,0,1,6,0,0,9,39,6,0
Cc1occc1-c1ncc(OC[C@@H](N)Cc2c[nH]c3ccccc23)cc1-c1ccc2[nH]nc(C)c2c1.O=C(O)C(F)(F)F [GSK682037],22,0,7,0,0,0,23,29,82,27
CC(C)c1nc(-c2cccc(NS(=O)(=O)c3c(F)cccc3F)c2F)c(-c2ccnc(Nc3ccc(N4CCOCC4)nc3)n2)s1 [GSK2008607],99.2,99.9,88,49,75,95.3,98,67,94.3,42
CSc1cccc2c(-c3ccncn3)c(-c3ccc(F)cc3)nn12 [GW514786],14,13,9,14,0,11,89,0,7,0
c1ccc(Oc2ccc(Nc3ccnc4cc(-c5ccc(CNCCN6CCOCC6)o5)ccc34)cc2)nc1 [GW567145],20,0,85,0,0,86,54,0,2,0
O=c1[nH]cc(-c2ccc(N3CCOCC3)cc2)c2sc(-c3cn[nH]c3)cc12 [GSK2276055],11,35,0,0,0,0,0,5,29,12
Cn1cc(-c2ccc3c(c2)CCN3C(=O)Cc2cccc(F)c2)c2c(N)ncnc21 [GSK2603358],0,4,26,14,67,0,52,34,74,11
Cl.Cl.NCC(C(=O)Nc1cc(Br)c(-c2ccnc3[nH]ccc23)s1)c1ccccc1 (centres unmarked) [GSK1269851],12,1,7,6,0,0,59,24,0,0
O=C(Nc1cccc(-c2nn3ncccc3c2-c2ccnc(Nc3ccccc3)n2)c1)c1c(F)cccc1F [GSK198271],89,90.9,94.5,4,0,99.4,32,9,25,11
CN1CCN(CCCNc2nccc(-c3c(-c4ccc(F)cc4)nn4cc(C(F)(F)F)ccc34)n2)CC1 [GW621581],0,41,9,2,1,0,26,5,11,0
Cl.Cl.NCC(NC(=O)c1cc(-c2ccccc2)c(-c2ccnc3[nH]ccc23)s1)c1ccccc1 (centres unmarked) [GSK1321561],38,9,8,0,0,0,72,24,5,0
Nc1ncnc2c1nc(-c1ccccc1)n2-c1ccccc1 [SKF-97293],15,6,1,15,27,0,46,6,8,0

Structure (SMILES),%Inh (BMX) [%],%Inh (BRAF) [%],%Inh (BRK) [%],%Inh (BRSK1) [%],%Inh (BRSK2) [%],%Inh (BTK) [%],%Inh (BUB1) [%],%Inh (CAMK1B) [%],%Inh (CAMK1D) [%],%Inh (CAMK1G) [%]
O=C(O)C(F)(F)F.O=C(O)C(F)(F)F.O=c1[nH]ccc2nc(N[C@@H]3CCCNC3)nc(Nc3ccc(S(=O)(=O)N4CCOCC4)cc3)c12 [GSK2177277],58,0,9,69,69,90.7,90.5,100,99.1,74
CN(C)Cc1ccc(-c2ccc3c(Nc4ccc(Oc5ccccn5)cc4)ccnc3c2)o1 [GW567148],12,1,95.2,0,0,74,0,0,0,0
COc1cc(Nc2nccc(-c3c(-c4cccc(NC(=O)c5c(F)cccc5F)c4)nn4ncccc34)n2)cc(OC)c1OC [GSK327238],91.4,96,97.6,0,40,94,54,0,13,3
Cc1ccc(S(=O)(=O)Nc2ccc(Nc3nccc(Nc4cccc5[nH]ncc45)n3)cc2)cc1 [GSK581271],5,6,34,5,0,0,44,7,8,0
Cc1cccc(NC(=O)Nc2ccc(Oc3ncnc4ccn(C)c34)cc2)c1,0,0,0,0,0,91.6,0,14,6,0
c1ccc(-c2cnc3nccnn23)cc1 [AH20685],0,33,22,0,0,6,0,0,0,0
Cc1ccc(C)c(NC(=O)NC2CCN(c3ccnc(Nc4ccc(F)cc4)n3)C2)c1 (centres unmarked) [GSK1379720],0,0,21,0,0,0,49,0,6,11
Nc1ncc(-c2ccc3nccc(-c4ccncc4)c3c2)cc1S(=O)(=O)N1CCOCC1 [GSK1627798],16,15,8,0,0,0,12,0,36,16
COc1cccc(C(=O)Nc2cccc(Oc3ccc4nc(NC(=O)C5CC5)cn4n3)c2)c1,77,96.5,21,4,0,9,0,0,17,21
CC(=O)N1CCN(c2ccc(Nc3nccc(-c4sc(C(C)C)nc4-c4cccc(NS(=O)(=O)c5cccc(Cl)c5)c4)n3)cn2)CC1 [GSK1660437],56,99.3,91.8,0,2,36,91,0,12,0
Nc1n[nH]c2cnc(-c3ccccc3)cc12 [SB-642124],5,7,19,13,7,0,44,8,0,10
Oc1cc(Nc2ccnc3cc(I)ccc23)ccc1F [GW552771],15,79,28,11,0,7,57,37,8,0
CC(C)(C)c1ccc2nccc(Nc3cccc(O)c3)c2c1 [GW856795],0,41,51,0,11,43,24,68,13,0
COC(=O)Nc1nc2cc(Oc3ccc(NC(=O)Nc4cc(C(F)(F)F)ccc4F)cn3)ccc2[nH]1.Cl.Cl [GW681170],5,73,0,0,0,0,3,28,12,44
O=C(Nc1ccccc1F)NC1CCN(c2ccnc(Nc3ccc(F)cc3)n2)CC1 [GSK1379800],3,0,0,0,0,0,63,36,5,0
Cc1cccc(Nc2nc(N[C@H]3CCNC3)ncc2C(N)=O)c1.Cl [GSK2197149],16,4,7,0,0,0,44,68,55,8
